Assay results published in PMC5540273 (PLoS ONE, 2017).

test system: FER; settings: concentration: 1 μM, replicates: in singlicate; n = 1
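Further: KINOMEscan kinase panel screen.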

SMILES	%Inh
Cl.Cl.NCC(NCc1ccc(-c2ccnc3[nH]ccc23)s1)c1ccccc1 (centres unmarked) [GSK1321565]	46%
Cn1cc(-c2ccc3c(c2)CCN3C(=O)Cc2cccc(F)c2)c2c(N)ncnc21 [GSK2603358]	35%
Clc1ccc(-c2nn3ncccc3c2-c2ccnc(Nc3ccc4c(c3)OCCO4)n2)cc1 [GW829116]	0%
Nc1ncc(-c2cccnc2)c2scc(-c3ccc4c(c3)CCN4C(=O)Cc3ccccc3)c12 [GSK683281]	33%

test system: FES; settings: concentration: 1 μM, replicates: in singlicate; n = 1

SMILES	%Inh
CCS(=O)(=O)c1ccc(OC)c(Nc2nccc(-c3c(-c4cccc(NC(=O)c5c(F)cccc5F)c4)nn4ncccc34)n2)c1 [GSK326180]	0%
COc1cc(Nc2nccc(-c3c(-c4cccc(NC(=O)c5c(F)cccc5F)c4)nn4ncccc34)n2)cc(OC)c1OC [GSK327238]	50%
COc1ccc(-c2coc3ccc(-c4nnc(SCc5ccc(OC)c(C(F)(F)F)c5)o4)cc23)cc1	4%
Oc1cc(Nc2ccnc3cc(I)ccc23)ccc1F [GW552771]	0%
O=c1[nH]cc(-c2ccc(N3CCOCC3)cc2)c2sc(-c3cn[nH]c3)cc12 [GSK2276055]	0%
FC(F)(F)c1ccc(/C=C/c2cncnc2Nc2ccc3[nH]c(Cc4ccccc4)nc3c2)cc1 [GW709199]	38%
Nc1ncnc2c1nc(-c1ccccc1)n2-c1ccccc1 [SKF-97293]	30%
Cn1cc(-c2ccc3c(c2)CCN3C(=O)Cc2cccc(Cl)c2)c2c(N)ncnc21 [GSK2606590]	0%
Cc1ccc(C(=O)Nc2ccc(Nc3ccnc4cc(-c5nccs5)ccc34)cc2O)cc1.Cl [GW494702]	24%
COc1cc(Nc2ncc3c(C)nc(-c4cc5ccccc5[nH]4)n3n2)cc(OC)c1OC [GW869516]	0%
COc1ccc(CNC(=O)NC2CCN(c3ccnc(Nc4ccc(F)cc4)n3)CC2)cc1 [GSK1379788]	0%
CCn1c(-c2nonc2N)nc2c(C#CC(C)(C)O)nc(OC[C@H](N)c3ccccc3)cc21 [GSK943949]	0%
Cl.c1ccc(-c2ccc3c(Nc4ccc5[nH]ncc5c4)ccnc3c2)nc1 [GW440137]	0%
COc1cccc(-c2ccc3c(NC(=O)C4CC4)n[nH]c3n2)c1 [SB-710903]	0%
COc1cccc(C(=O)Nc2cccc(Oc3ccc4nc(NC(=O)C5CC5)cn4n3)c2)c1	0%
CNC(=O)c1ccccc1Nc1nc(Nc2ccc(N3CCOCC3)cc2)ncc1Cl.Cl [GSK1576028]	62%
O=C(Nc1cccc(Oc2ccc3nc(NC(=O)C4CC4)cn3n2)c1)c1ccccc1C(F)(F)F	22%
Cc1ccc(S(=O)(=O)Nc2ccc(Nc3nccc(Nc4cccc5[nH]ncc45)n3)cc2)cc1 [GSK581271]	0%
Cc1cccc(NC(=O)Nc2ccc(Oc3ncnc4ccn(C)c34)cc2)c1	0%

SMILES	%Inh
CC(=O)Nc1nc2cnc(Nc3cc(NC(=O)c4cccc(C5(C#N)CC5)c4Cl)ccc3C)nc2s1	12%
COc1cccc(C2=C(Nc3ccc(Cl)c(C(=O)O)c3)C(=O)NC2=O)c1 [SB-390769]	0%
CN(C)S(=O)(=O)c1cc(-c2ccc3nccc(-c4cccc(S(N)(=O)=O)c4)c3c2)cnc1N [GSK1669921]	14%
O=C(Nc1ccccc1F)NC1CCN(c2ccnc(Nc3ccc(F)cc3)n2)CC1 [GSK1379800]	0%
O=C(Nc1n[nH]c2cc(-c3ccoc3)ccc12)C1CC1 [SB-738481]	5%
CSc1cccc2c(-c3ccncn3)c(-c3ccc(F)cc3)nn12 [GW514786]	0%
CN(c1ccc(NC(=O)Nc2cc(C(F)(F)F)ccc2F)cc1)c1ccnc(Nc2ccc(S(N)(=O)=O)cc2)n1 [GW809893]	72%
O=C(Nc1cccc(-c2nn3ncccc3c2-c2ccnc(Nc3ccccc3)n2)c1)c1c(F)cccc1F [GSK198271]	6%
c1ccc(-c2n[nH]cc2Nc2ccnc3ccccc23)nc1 [GW694077]	0%
Cl.Cl.NCC(C(=O)Nc1cc(Br)c(-c2ccnc3[nH]ccc23)s1)c1ccccc1 (centres unmarked) [GSK1269851]	38%
O=C(Nc1cccc(-c2nn3ccccc3c2-c2ccnc(Nc3cccc(C(F)(F)F)c3)n2)c1)c1c(F)cccc1F [GSK292658]	0%
Cc1ccc(C)c(NC(=O)NC2CCN(c3ccnc(Nc4ccc(F)cc4)n3)C2)c1 (centres unmarked) [GSK1379720]	0%
COCCOCCOc1cc2ncc3c4ccc(C#N)cc4[nH]c3c2cc1OC	17%
CN1CCN(Cc2cccc(-c3ccc4c(Nc5ccc(Oc6ccccc6)cc5)ccnc4c3)c2)CC1 [GW578342]	4%
Cl.Cl.NCC(NCc1ccc(-c2ccnc3[nH]ccc23)s1)c1ccccc1 (centres unmarked) [GSK1321565]	0%
Cn1cc(-c2ccc3c(c2)CCN3C(=O)Cc2cccc(F)c2)c2c(N)ncnc21 [GSK2603358]	0%
Clc1ccc(-c2nn3ncccc3c2-c2ccnc(Nc3ccc4c(c3)OCCO4)n2)cc1 [GW829116]	0%
Nc1ncc(-c2cccnc2)c2scc(-c3ccc4c(c3)CCN4C(=O)Cc3ccccc3)c12 [GSK683281]	0%
